# Reference: the supplement of paper PMC6555819
# Experiments:
# Assay in all cases: PBM binding z-score (relative to random genomic background probes); higher = stronger binding; sequences stand for … in GC…GCGATTGACAGCGTAGAATGAAGG
# [1] = test system: RARb homodimer (NR concentration 270 nM)
# Procedure, shortened: (§1)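 Probes were double-stranded and carried 34-nt variable regions with direct-repeat seeds, single-nucleotide variants, half-site ablations and random human genomic background sequences, printed on custom Agilent 4×180K protein-binding microarrays. Arrays were incubated 1 h with ligand-free nuclear receptor dimers in PBS pH 7.4, 2% milk, 0.02% Triton X-100, 1 mM DTT, 0.2 mg/mL BSA and 0.4 mg/ml salmon testes DNA. Antibodies against each partner (one per run) detected binding, and scanned fluorescence was regression-normalized. Binding z-scores use the random background probes as reference.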
# [2] = test system: RARg:RXRa (NR concentration 270 nM, RXRa partner concentration 90 nM)
# Procedure, shortened: as §1
# [3] = test system: RARg homodimer (NR concentration 270 nM)
# Procedure, shortened: as §1
# [4] = test system: RXRa DBDmut IVT, anti-RXR (DBD mutation: RXRa K156A/R161A, NR concentration 90 nM)
# Procedure, shortened: as §1
# [5] = test system: RXRa homodimer (NR concentration 180 nM)
# Procedure, shortened: as §1
# [6] = test system: THRa:RXRa (NR concentration 90 nM, RXRa partner concentration 90 nM)
# Procedure, shortened: as §1
# [7] = test system: THRa homodimer (NR concentration 90 nM)
# Procedure, shortened: as §1
# [8] = test system: VDR homodimer (NR concentration 270 nM)
# Procedure, shortened: as §1
Sequence,PBM binding z-score [1],PBM binding z-score [2],PBM binding z-score [3],PBM binding z-score [4],PBM binding z-score [5],PBM binding z-score [6],PBM binding z-score [7],PBM binding z-score [8]
CGGACTAGGTCAGAACAGGACAGTGAAGGATGAT,1.79,2.4,2.97,0.496,1.15,3.38,0.402,-0.0539
ACTAGCAGGCCAAGGGTCACCCAAGATTAGTCCG,3.96,4.79,4.32,0.27,4.91,3,0.576,0.895
GCTAGCAGGCCATGTGGGTCACTCAATGACGGGC,1.65,0.945,1.05,-0.752,0.909,0.759,-0.59,0.0438
ACTTTTAGTTGAGACGAGGGCAACCGATAGGTTG,1.35,0.942,1.03,0.926,0.7,2.53,0.433,1.02
TAGCCTAGGTCATTGGGCCTGTATAGTACGCATC,2.84,3.78,4.29,1.59,3.33,2.74,0.697,1.12
CCTAGTTGCTCAAGGTCACACACGCTATAGGTAC,4.14,4.56,4.78,2.19,4.8,4.05,4.51,4
CCTATAAGTTGACCATAAGGGCAACCGAAGCTCG,2.31,2.2,1.31,0.769,0.942,2.44,1.2,1.32
ATCGGAAGGTCGTGAGGTGAGTATACAGAAAGGC,2.27,3.03,2.55,0.762,3.05,2.83,1.76,1.04
TAGCCCAGGTCATGCGGGCCAGTATAGTGTCGGC,2.94,4.07,3.99,1.22,3.45,3.85,2.4,1.49
TCGAGTAGGTTAGGGGCATTAAGAATGGCGTCGA,0.787,0.329,0.269,0.304,0.639,0.955,0.048,0.785
AGAATGAGGTTATACGTAGATCGGGGAAGAAAGT,0.901,1.6,0.926,2.14,2.27,2.12,0.732,0.909
ATACCTAGGTGATCGTGAGGTCGTTGATACTAAC,1.49,1.58,0.568,0.641,1.51,3.15,2.51,3.13
CCTACTGGGACAAAGGTCATTGATTCCAATGCTC,4.66,5.3,4.6,1.83,5.76,3.57,1.25,2.94
TCTTGTAGACCAGCAGGTTAAGAAAGCTGGCCAA,0.0516,-0.0399,-0.6,0.357,0.393,0.00833,-0.609,-0.234
TTACCTAGGTGAAAGGTCGTTGATGCACGCCTTG,2.24,3.56,1.38,0.705,4.66,3.15,0.624,1.19
GTACCAAGGTTAATAGGTCGTTGATGAGTAGGCG,2.14,3.29,2.07,0.518,2.5,1.68,0.196,0.941
CCTAGCAGGCCAATCTGGGTCAATCAAGGCTTGA,1.85,0.779,1.13,0.108,0.518,3.67,-0.0726,-0.0739
AAAGACAGGTGATGAAGGTAACTCAGGCTATCAT,0.516,0.231,0.563,-0.304,0.572,1.23,0.466,0.111
CGAACTAGGTCAGAACAGGACAGTAAAGGATGAT,2,2.48,3.35,0.613,1.27,3.43,0.235,0.325

Sequence,PBM binding z-score [1],PBM binding z-score [2],PBM binding z-score [3],PBM binding z-score [4],PBM binding z-score [5],PBM binding z-score [6],PBM binding z-score [7],PBM binding z-score [8]
TCTTGTAGATGAAGCAGGTTAAGAAAGCCTGAGT,-0.21,-0.0639,-0.213,0.667,0.257,-0.0515,-0.455,-0.176
GTACCAAAGTGAATAGGTCGTTGATGAGTAGGCG,0.226,0.205,0.383,-0.282,0.584,-0.048,-0.733,-0.0624
TCATATAGGTAATCCAGGTGAAAGTCGGCATCTA,0.511,0.501,0.455,1.5,0.995,2.41,1.35,0.168
TCTGCTAGGTCAGTTGGTGAGCTAACGAGCTGCC,1.93,2.27,3.76,0.367,0.541,1.04,-0.41,-0.739
GCTACCAGGCCATTTGGGTCACTCAATGACGGGC,2.15,1.21,1.57,0.386,0.86,2.21,1.39,0.491
TGTCAAAGTTCAAAGGTAACGTAGGTATCCACAC,4.01,6.19,6.01,4.14,7.19,3.05,-0.392,3.97
CCTAGCAGGCCAATCTGCGTCACTCAAGGCTTGA,-0.405,-0.524,-0.155,0.164,-0.602,-0.51,-0.515,-0.294
TCTTGTAGACCAACAGGAGGTTAAGAAAGATCGA,0.694,0.411,0.151,0.322,0.799,0.789,-0.614,-0.388
AGAATGACGTTACCAAAGATCAGGGAAACGCTTG,-0.559,0.085,0.256,-0.636,0.0989,-0.427,-0.611,0.0201
TAGCCTAGGTCGGATCGGGCCAGTATACGCTATA,0.206,0.17,0.282,-1.2,-0.0599,2.67,-0.787,-0.985
TCATATAGGTAAACATGTGAAAGTCCGTAAGTTA,0.34,0.489,0.354,1.66,1.06,0.435,0.267,0.405
ATATGTAGGTTAGGTGGGGTCATTCAGACTAGGC,3.74,4.1,3.02,2.19,5.54,5.05,3.72,6.4
ACTATTAGTTGACACGAGGGCAACCGATAGGTTG,1.76,1.56,1.34,0.816,1.22,3.07,0.699,1.07
ACTATTAGTGGAGACGAGGGCAACCGATAGGTTG,0.803,0.333,0.653,0.323,0.276,1.45,-0.218,0.427
CCTAGCAGGCCAGGGTCACTAAAGCATTTCGCTT,2.69,2.79,2.41,0.297,2.89,2.67,0.878,0.922
TCGAGTAGGTTACCAATGGGGCGTTCAGCTTTCT,0.227,0.184,0.225,0.454,0.239,-0.0946,-0.39,-0.531
CCAGACAGGTGAAAGGTAACTGAGTCTGGTACGC,0.792,1.55,0.856,-0.0997,2.19,0.931,-0.381,-0.0816
CCGAGTTGGTTATGGGGCATTCAGGCAACGGTGA,0.393,-0.17,-0.319,1.14,0.0354,0.111,0.472,0.996
ACTAGCAGTCCAAGGGTCACTCAAGATTAGTCCG,3.7,3.72,3.27,0.612,3.58,2.61,0.466,1.15

Sequence,PBM binding z-score [1],PBM binding z-score [2],PBM binding z-score [3],PBM binding z-score [4],PBM binding z-score [5],PBM binding z-score [6],PBM binding z-score [7],PBM binding z-score [8]
GATACAGGGTCAGCTAGAGGCAAGAGTATGGAAA,2.77,4.72,4.64,0.963,4.52,2.8,0.438,0.394
AAAATGAGGTTATACGTAGATCAGGGAAGAAAGT,0.619,1.88,1.14,1.93,2.37,2.24,0.727,1.13
TAGGCTAGGTCATTCAGGGGCCAGTATAGAAAGC,3.57,6.42,4.85,1.71,3.26,3.7,0.658,1.95
CCGACTGGGGCATAAGGTTACCATTAGCCAGCCC,1.82,1.34,0.904,-0.204,1.08,1.87,1.37,-0.611
ATCTCTAGGTAAAAGTTCAGTGGATCCCGAGGAT,2.32,2.02,2.08,0.861,1.53,1.2,0.272,1.72
ATCTCTAGGTAAGACTCAGTTGAGTGAAGAACGC,-0.154,0.15,0.0573,0.17,-0.0983,0.492,0.309,0.119
ATATGTAGGTTAGCTGGGGTAATTCAGACTAGGC,0.856,0.69,0.761,0.642,0.773,3.87,0.672,0.606
TCGAGTAGGTTACCAATGAGGCATTCAGCTTTCT,-0.0486,0.457,0.0733,0.229,0.47,-0.137,-0.781,-1.08
TGTTGTAGATCAGCAGGTTAAGAAAGCTGGCCAA,-0.378,-0.266,-0.294,-1.38,-0.118,-0.32,-1.04,-0.583
CCGACTGGGGCAAAGGTTACCATACTCAGTACGA,2.22,3.52,1.78,0.712,3.67,1.78,-0.211,-0.204
CCATACGGGTCACTGACAGGTTATAGCATTTGGA,3.06,5.82,4.78,1.24,5.32,2.84,-0.0458,1.3
CAAACTAGGTCACGAAAGGTCCAAGTCGAATGAC,3.73,5.23,5.73,1.55,4.45,3.87,1.39,1.55
CAAACTAGGTCAAAGGTCAAAGTGGAGCCAACCA,4.96,8.91,7.43,3.12,10.1,4.71,1.88,3.27
GCTAGCAGGCCATTTGGCTCACTCAATGACGGGC,-1.05,-0.42,-0.0728,0.0311,-0.355,-1.69,-1.04,-0.733
TCTAGCAGGCCTGAGGGTCACTCAAGAGGTACGG,2.52,2.29,1.53,0.198,2.59,1.75,-0.278,0.36
AGTCAAAGTTCAGGACGAGGCAACGTAAAGCACG,2.9,3.86,4.55,3.06,2.86,2.76,0.753,1.61
CGTCCAAGGTCAAAGGGCAGTGAAGAGATGACGG,4.39,6.57,6.29,3.46,7.24,4.14,1.86,2.28
TCATAAAGGTAAATGCTAGGTGAAAGTCCGATCT,0.719,1.03,0.541,1.87,1.05,2.03,0.511,0.333
TCTAATAGTTGAAGGGCAACCGACGAGTCCGTTT,1.24,0.639,0.887,1.7,0.869,0.0071,-0.423,1.41
